Several values for one entry are separate records, joined by “and”; a condition that tells them apart may be missing. Equal entries are not always repeated. Inconclusive results are not listed. Entries that show only a call come without a potency. Activity calls are given as the source filed them. Unless noted, calls come from the whole dose curve; as a rule, active = well fitted curve in the direction sought with a large enough effect; inconclusive = small, poorly fitted or top-dose-only effect, or another doubt; inactive = no such curve, though single readings can be large; an effect the other way counts as inactive or inconclusive.
Key:
[1] = molecular target: Phosphoglycerate kinase, glycosomal (Trypanosoma brucei brucei) (UniProt P07378); assay: qHTS Validation Assay to Find Inhibitors of Phosphoglycerate Kinase (AID 504547)
Sequence of Phosphoglycerate kinase, glycosomal (Trypanosoma brucei brucei) (P07378 whole entry, looked up): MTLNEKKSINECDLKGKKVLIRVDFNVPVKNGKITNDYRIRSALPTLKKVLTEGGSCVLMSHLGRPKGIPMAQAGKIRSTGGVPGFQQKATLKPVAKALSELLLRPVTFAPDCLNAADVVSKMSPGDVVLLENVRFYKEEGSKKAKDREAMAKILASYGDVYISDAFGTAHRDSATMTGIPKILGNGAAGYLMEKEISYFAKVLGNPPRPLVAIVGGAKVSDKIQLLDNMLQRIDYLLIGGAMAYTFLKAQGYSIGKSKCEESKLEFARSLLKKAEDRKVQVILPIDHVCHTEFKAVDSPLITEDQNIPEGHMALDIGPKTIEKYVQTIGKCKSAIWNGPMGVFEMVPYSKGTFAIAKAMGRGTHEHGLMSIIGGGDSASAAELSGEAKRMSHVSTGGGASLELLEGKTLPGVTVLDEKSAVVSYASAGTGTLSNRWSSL
Procedure, shortened: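 Substrate/PGK mix plus compound; reaction started with GAPDH (100nM final) to form 1,3-BPG; 60 min RT; Kinase-Glo Plus 10 min; luminescence. TEA 100mM pH 7.6, MgCl2 5mM, Tween-20 0.01%.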

[2] = molecular target: Ubiquitin carboxyl-terminal hydrolase 1 (Homo sapiens) (UniProt O94782); assay: Inhibitors of USP1/UAF1: Pilot qHTS (AID 504865); note: nearly all actives have a fitted effect of over 35% in size; note: potency is the fitted concentration of half-maximal effect
Sequence of Ubiquitin carboxyl-terminal hydrolase 1 (Homo sapiens) (O94782 whole entry, looked up): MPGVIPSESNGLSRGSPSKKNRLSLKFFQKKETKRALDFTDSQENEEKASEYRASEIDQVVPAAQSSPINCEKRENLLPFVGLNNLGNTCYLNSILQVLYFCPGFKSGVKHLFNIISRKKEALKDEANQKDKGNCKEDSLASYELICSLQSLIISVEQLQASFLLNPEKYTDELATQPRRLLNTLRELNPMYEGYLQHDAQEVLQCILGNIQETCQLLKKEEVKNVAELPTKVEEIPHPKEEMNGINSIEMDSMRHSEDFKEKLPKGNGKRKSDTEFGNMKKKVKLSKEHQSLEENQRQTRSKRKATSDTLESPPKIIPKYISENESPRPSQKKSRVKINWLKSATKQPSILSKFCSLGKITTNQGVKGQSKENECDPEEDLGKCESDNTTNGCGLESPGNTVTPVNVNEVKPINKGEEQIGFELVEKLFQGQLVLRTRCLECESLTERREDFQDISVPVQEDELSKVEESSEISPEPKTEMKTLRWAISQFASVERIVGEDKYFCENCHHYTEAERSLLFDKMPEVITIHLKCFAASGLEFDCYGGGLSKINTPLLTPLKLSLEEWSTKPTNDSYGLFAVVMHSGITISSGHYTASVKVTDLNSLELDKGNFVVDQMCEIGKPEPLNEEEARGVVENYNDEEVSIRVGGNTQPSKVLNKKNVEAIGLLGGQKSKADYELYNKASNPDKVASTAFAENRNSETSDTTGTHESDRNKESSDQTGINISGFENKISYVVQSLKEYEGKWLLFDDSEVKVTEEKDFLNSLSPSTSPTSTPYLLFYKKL
Procedure, shortened: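 Enzyme-free wells gave the negative control, while test wells held 1nM USP1/UAF1 preincubated with compound for 15 min at room temperature. Ub-Rho at 150nM final started the reaction, and fluorescence at 480/540 nm was recorded kinetically.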

[3] = molecular target: phosphoglycerate mutase (Leishmania major) (UniProt Q4Q090); assay: qHTS Validation Assay to Find Inhibitors of Phosphoglycerate Mutase (AID 504548); note: series mostly up to about 58 µM
Sequence of phosphoglycerate mutase (Leishmania major) (Q4Q090 1-553): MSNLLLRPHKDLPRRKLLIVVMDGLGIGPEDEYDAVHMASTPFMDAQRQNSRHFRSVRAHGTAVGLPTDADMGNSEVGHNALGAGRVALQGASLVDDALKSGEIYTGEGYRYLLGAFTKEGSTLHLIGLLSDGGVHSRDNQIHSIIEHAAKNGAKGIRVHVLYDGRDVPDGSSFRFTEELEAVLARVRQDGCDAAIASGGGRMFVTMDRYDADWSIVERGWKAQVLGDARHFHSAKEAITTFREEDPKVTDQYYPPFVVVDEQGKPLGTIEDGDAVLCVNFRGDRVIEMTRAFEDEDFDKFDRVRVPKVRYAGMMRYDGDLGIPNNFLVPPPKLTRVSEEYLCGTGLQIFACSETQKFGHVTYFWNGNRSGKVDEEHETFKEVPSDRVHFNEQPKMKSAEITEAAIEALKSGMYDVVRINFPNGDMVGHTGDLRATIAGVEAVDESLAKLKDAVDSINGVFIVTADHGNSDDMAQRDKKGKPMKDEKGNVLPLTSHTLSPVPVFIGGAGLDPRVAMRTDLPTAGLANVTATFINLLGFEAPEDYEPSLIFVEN
Procedure, shortened: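 Luminescent end-point read-out via Kinase-GloPlus after a 10-minute development. Reaction: 1.25nM Leishmania major PGAM with substrate and compound, 45 minutes at room temperature in TEA buffer (pH 7.6) with MgCl2 and Tween-20.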

[4] = molecular target: Estrogen receptor (Homo sapiens) (UniProt P03372); assay: qHTS assay for small molecule agonists of estrogen receptor alpha signaling (AID 588514; calls by dose curve; note: nearly all actives have a fitted effect of over 70% in size)
Sequence of Estrogen receptor (Homo sapiens) (P03372 whole entry, looked up): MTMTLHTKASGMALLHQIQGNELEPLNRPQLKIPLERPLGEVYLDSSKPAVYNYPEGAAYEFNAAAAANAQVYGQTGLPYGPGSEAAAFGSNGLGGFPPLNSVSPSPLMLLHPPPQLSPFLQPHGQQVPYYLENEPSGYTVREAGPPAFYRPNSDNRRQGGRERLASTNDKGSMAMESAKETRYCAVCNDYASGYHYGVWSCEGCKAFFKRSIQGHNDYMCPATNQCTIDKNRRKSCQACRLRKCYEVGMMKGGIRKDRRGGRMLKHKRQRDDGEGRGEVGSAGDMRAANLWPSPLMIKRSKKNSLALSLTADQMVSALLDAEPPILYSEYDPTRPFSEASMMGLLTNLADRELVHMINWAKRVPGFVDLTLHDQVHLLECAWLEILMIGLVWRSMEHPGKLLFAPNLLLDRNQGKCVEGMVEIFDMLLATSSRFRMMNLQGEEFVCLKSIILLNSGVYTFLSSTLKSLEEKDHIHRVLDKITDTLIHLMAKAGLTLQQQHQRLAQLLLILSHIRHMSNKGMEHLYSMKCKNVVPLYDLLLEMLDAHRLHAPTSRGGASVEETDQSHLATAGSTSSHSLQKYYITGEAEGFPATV
Procedure, shortened: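 ER-alpha-UAS-bla GripTite HEK 293 cells in medium with 2% charcoal/dextran-treated FBS were treated with compound titrations at 37 C for 18 hrs; beta-lactamase reporter read by CCF4 fluorescence after 2 hrs at RT.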

[5] = qHTS assay for small molecule antagonists of peroxisome proliferator-activated receptor delta signaling (AID 588535; active = well fitted inhibition curve with a large enough effect in the signal ratio, with a control signal flat, not every such curve was filed as active; the % refers to the signal ratio;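 for max response: cells co-treated with a PPAR-delta agonist as stimulator during compound exposure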); details: HEK293T PPARd-UAS-bla, beta-lactamase FRET ratio, 18 h; 460 nm channel
Procedure, shortened: (§1)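 GeneBLAzer PPAR-delta-UAS-bla HEK293T cells in medium with 2% charcoal/dextran FBS were preincubated 5 hrs at 37 C, then given compounds, incubated 18 hrs at 37 C, and read by CCF4 beta-lactamase fluorescence; IC50 from Hill fits.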

[6] = molecular target: Peroxisome proliferator-activated receptor delta (Homo sapiens) (UniProt Q03181); assay: as above
Sequence of Peroxisome proliferator-activated receptor delta (Homo sapiens) (Q03181 whole entry, looked up): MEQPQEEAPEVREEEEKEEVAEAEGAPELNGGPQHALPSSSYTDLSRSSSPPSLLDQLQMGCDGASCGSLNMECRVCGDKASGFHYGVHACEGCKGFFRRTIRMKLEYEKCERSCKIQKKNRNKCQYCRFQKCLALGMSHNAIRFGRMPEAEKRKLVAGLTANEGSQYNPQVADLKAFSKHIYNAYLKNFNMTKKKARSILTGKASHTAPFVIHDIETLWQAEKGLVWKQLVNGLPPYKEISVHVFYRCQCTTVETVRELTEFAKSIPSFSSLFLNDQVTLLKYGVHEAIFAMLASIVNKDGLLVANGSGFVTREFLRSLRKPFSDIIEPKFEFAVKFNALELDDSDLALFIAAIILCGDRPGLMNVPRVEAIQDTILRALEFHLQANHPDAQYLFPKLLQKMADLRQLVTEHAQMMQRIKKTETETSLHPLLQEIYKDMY
Procedure, shortened: as §1

[7] = molecular target: Vitamin D3 receptor (Homo sapiens) (UniProt P11473); assay: qHTS assay for small molecule antagonists of vitamin D receptor signaling (AID 588541; calls by dose curve;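 note: receptor activated by calcitriol during compound treatment; series mostly up to about 77 µM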)
Sequence of Vitamin D3 receptor (Homo sapiens) (P11473 whole entry, looked up): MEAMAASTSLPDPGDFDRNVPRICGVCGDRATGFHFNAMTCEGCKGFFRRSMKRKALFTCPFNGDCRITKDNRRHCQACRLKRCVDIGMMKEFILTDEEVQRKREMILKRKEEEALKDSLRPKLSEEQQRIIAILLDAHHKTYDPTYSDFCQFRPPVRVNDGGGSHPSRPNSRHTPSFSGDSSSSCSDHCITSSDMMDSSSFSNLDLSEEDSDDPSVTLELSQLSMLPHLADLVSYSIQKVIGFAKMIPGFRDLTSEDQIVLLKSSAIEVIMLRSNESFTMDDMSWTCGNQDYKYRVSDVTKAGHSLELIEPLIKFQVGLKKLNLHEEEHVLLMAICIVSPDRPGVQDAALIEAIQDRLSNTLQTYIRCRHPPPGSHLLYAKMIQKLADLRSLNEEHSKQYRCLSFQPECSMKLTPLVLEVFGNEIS
Procedure, shortened: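 VDR-UAS-bla HEK293T cells (2000/well, 2% charcoal-stripped FBS) were treated with titrated compounds plus 1-alpha,25-dihydroxyvitamin D3 (50 nM or 3 nM final) for 16 h at 37 C. CCF4 beta-lactamase fluorescence was read; Hill fits gave IC50.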

[8] = molecular target: Vitamin D3 receptor (Homo sapiens) (UniProt P11473); assay: qHTS assay for small molecule agonists of vitamin D receptor signaling (AID 588543; calls by dose curve)
Procedure, shortened: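 Measured: β-lactamase reporter activity (CCF4, 405 nm excitation, 460/530 nm emission) in HEK293T VDR-UAS-bla cells after 16 h compound exposure at 37 °C. Normalization against 50 nM 1α,25-dihydroxyvitamin D3 and DMSO; Hill-fit EC50.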

[9] = qHTS for Inhibitors of ATXN expression: Validation (AID 588378); note: nearly all actives have a fitted effect of over 75% in size; note: potency is the fitted concentration of half-maximal effect
Procedure, shortened: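 After a 2 h attachment and 24 h compound incubation, HEK293-ATXN2-FFLuc wells are read for fluorescence at 405 nm excitation/525 nm emission as a viability measure, then for Bright-Glo luminescence reflecting ATXN2 expression.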

[10] = molecular target: Bile acid receptor (Homo sapiens) (UniProt Q96RI1); assay: qHTS assay for small molecule antagonists of farnesoid X receptor signaling (AID 588526; calls by dose curve)
Sequence of Bile acid receptor (Homo sapiens) (Q96RI1 whole entry, looked up): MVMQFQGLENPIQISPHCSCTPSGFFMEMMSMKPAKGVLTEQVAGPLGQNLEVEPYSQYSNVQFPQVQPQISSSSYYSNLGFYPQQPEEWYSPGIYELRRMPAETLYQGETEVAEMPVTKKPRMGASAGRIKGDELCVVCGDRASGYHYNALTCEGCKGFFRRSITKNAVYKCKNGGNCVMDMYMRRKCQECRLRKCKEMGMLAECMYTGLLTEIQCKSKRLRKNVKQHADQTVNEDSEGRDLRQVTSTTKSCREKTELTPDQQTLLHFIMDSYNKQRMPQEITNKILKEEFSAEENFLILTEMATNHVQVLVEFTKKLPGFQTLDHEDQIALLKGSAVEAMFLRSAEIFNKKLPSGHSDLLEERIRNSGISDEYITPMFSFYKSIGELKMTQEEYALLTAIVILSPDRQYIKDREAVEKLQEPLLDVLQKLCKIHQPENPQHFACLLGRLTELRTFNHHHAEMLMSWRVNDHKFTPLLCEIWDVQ
Procedure, shortened: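 Concentration-response titrations were fitted to the Hill equation for half-maximal inhibition and maximal response, with data normalised to 50 uM chenodeoxycholic acid and DMSO control wells. Cells: FXR-UAS-bla HEK293T, dialyzed FBS.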

[11] = molecular target: Glucocorticoid receptor (Homo sapiens) (UniProt P04150); assay: qHTS assay for small molecule agonists of glucocorticoid receptor signaling (AID 588532; active = well fitted curve in the direction sought with a large enough effect in the signal ratio, with a control signal flat; the % refers to the signal ratio); details: HeLa MMTV-bla, beta-lactamase ratio, agonist, 18 h; stronger effect = higher value; percent of dexamethasone control, DMSO zero
Sequence of Glucocorticoid receptor (Homo sapiens) (P04150 whole entry, looked up): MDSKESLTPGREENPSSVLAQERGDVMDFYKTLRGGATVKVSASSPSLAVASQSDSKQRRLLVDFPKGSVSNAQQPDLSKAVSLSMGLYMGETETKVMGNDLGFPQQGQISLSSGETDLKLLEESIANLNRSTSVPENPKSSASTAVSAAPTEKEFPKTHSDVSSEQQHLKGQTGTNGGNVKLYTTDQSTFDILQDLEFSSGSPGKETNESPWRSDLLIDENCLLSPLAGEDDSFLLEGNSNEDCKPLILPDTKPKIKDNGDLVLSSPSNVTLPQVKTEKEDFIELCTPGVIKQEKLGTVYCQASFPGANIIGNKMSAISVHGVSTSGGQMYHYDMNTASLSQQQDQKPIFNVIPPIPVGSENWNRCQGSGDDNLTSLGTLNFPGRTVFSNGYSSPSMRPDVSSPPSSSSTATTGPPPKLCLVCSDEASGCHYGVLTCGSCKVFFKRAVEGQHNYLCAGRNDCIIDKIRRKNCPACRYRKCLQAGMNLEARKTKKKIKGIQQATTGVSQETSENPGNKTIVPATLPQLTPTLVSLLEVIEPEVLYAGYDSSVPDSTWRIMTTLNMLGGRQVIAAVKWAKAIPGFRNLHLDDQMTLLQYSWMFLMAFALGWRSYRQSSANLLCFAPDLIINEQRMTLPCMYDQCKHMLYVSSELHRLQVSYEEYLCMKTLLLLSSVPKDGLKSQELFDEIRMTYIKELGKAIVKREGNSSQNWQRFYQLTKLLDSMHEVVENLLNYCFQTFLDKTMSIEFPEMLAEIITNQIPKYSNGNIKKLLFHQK
Procedure, shortened: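 Stimulation of a glucocorticoid response element-driven beta-lactamase gene was measured in HeLa cells. Responses were scaled between DMSO basal and 0.1 uM dexamethasone, then fitted for half-maximal stimulation.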

[12] = molecular target: Peroxisome proliferator-activated receptor gamma (Homo sapiens) (UniProt P37231); assay: qHTS assay for small molecule agonists of peroxisome proliferator-activated receptor gamma signaling (AID 588536; active = well fitted curve in the direction sought with a large enough effect in the signal ratio, with a control signal flat, not every such curve was filed as active; the % refers to the signal ratio)
Sequence of Peroxisome proliferator-activated receptor gamma (Homo sapiens) (P37231 whole entry, looked up): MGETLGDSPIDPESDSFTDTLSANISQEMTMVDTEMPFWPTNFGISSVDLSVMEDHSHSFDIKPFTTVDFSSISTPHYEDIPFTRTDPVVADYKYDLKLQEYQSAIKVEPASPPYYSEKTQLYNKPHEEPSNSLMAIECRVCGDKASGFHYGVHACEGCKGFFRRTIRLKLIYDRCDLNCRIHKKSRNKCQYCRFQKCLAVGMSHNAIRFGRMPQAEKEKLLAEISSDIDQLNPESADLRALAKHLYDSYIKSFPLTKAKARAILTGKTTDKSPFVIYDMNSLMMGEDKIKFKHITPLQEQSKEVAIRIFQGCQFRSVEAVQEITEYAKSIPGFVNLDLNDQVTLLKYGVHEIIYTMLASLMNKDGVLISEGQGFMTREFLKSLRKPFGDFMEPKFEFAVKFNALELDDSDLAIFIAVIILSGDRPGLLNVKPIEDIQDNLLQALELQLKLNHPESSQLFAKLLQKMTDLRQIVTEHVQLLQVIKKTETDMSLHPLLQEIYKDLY
Procedure, shortened: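 Test agents, titrated, stimulated HEK293 UAS-bla cells overnight (16 h, 37 C). Substrate CCF4 was then added for two hours at room temperature before fluorescence reading.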

[13] = molecular target: Glucocorticoid receptor (Homo sapiens) (UniProt P04150); assay: qHTS assay for small molecule antagonists of glucocorticoid receptor signaling (AID 588533; active = well fitted inhibition curve with a large enough effect in the signal ratio, with a control signal flat, not every such curve was filed as active; the % refers to the signal ratio;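 note: cells stimulated with 2 nM dexamethasone as agonist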)
Procedure, shortened: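 Antagonist-mode qHTS: compound titrations added to GRE-bla HeLa cells, then dexamethasone 2 nM final; 18 h, 37 C. CCF4 FRET fluorescence normalized to dexamethasone and DMSO; IC50 from Hill fit.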

[14] = molecular target: DNA dC->dU-editing enzyme APOBEC-3G (Homo sapiens) (UniProt Q9HC16); assay: qHTS for inhibitors of Vif-A3G interactions: Validation (AID 588379)
Procedure, shortened: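 HeLa cells stably expressing Vif and A3G-eYFP, 700 cells/well, incubated overnight at 37 deg C, then exposed to compound overnight at 37 deg C. Inhibition of Vif-mediated degradation read as increased yellow fluorescence (Ex 488/Em 500-530) by laser-scanning cytometry.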

CCN(CC)CCCC(C)Nc1c2ccc(Cl)cc2nc2ccc(OC)cc12 (centres undefined)
outcome [1]: inactive | Potency [2]: 56.2 µM (active) and 79.4 µM (active)

CCCCc1ncc(/C=C(\Cc2cccs2)C(=O)O)n1Cc1ccc(C(=O)O)cc1
Potency [2]: inactive

COc1cc(C)c(Cc2cnc(N)nc2N)cc1OC
Potency [2]: inactive

CCn1cc(C(=O)O)c(=O)c2cnc(N3CCNCC3)nc21
Potency [2]: inactive

CCN(CC)CCSC(=O)C(c1ccccc1)c1ccccc1
Potency [2]: inactive

CN(C)CCC=C1c2ccccc2CCc2ccccc21
outcome [1]: inactive | outcome [3]: inactive | outcome [4]: inactive | max response [5]: 10% | outcome [6]: inactive | outcome [7]: inactive | outcome [8]: inactive

O=S(=O)(O)c1cc(I)c(O)c2ncccc12
Potency [2]: inactive

CC(CN1c2ccccc2Sc2ccccc21)N(C)C (centres undefined)
outcome [1]: inactive | outcome [3]: inactive | Potency [2]: inactive | Potency [9]: 17.8 µM (active)

O=C(Oc1ccccc1C(=O)O)c1ccccc1O
Potency [2]: inactive

CN(C)CCCN1c2ccccc2Sc2ccc(Cl)cc21
outcome [1]: inactive | outcome [3]: inactive | Potency [2]: inactive | outcome [10]: inactive | activation [11]: 7.77% (inactive) | max response [5]: -54.6% | outcome [6]: inactive | outcome [12]: inactive | outcome [7]: inactive | outcome [8]: inactive

CC1(C)CO[C@@H](CC(=O)O)CN1
Potency [2]: inactive

Nc1ccc(S(=O)(=O)Nc2ccccc2)cc1
Potency [2]: inactive

CC(COc1ccccc1)NC(C)C(O)c1ccc(O)cc1 (centres undefined)
Potency [2]: inactive

CCOC(=O)[C@H](CCc1ccccc1)N[C@@H](C)C(=O)N1C(=O)N(C)C[C@H]1C(=O)O
Potency [2]: inactive

NC(=O)NC(=O)Cc1ccccc1
Potency [2]: inactive

CNCC(O)c1ccc(O)c(O)c1 (centres undefined)
outcome [1]: inactive | outcome [3]: inactive | Potency [2]: inactive | Potency [9]: inactive

OCC(O)CN1CCN(c2ccccc2)CC1 (centres undefined)
Potency [2]: inactive

COc1ccc(S(=O)(=O)Nc2nnc(CC(C)C)s2)cc1
Potency [2]: inactive

Cc1cccc(C)c1NC(=O)CN(CC(=O)O)CC(=O)O
Potency [2]: inactive

NS(=O)(=O)c1cc2c(cc1Cl)NC(CSCc1ccccc1)=NS2(=O)=O
Potency [2]: inactive

Cc1ccc2nc(N)[nH]c(=O)c2c1Sc1ccncc1
Potency [2]: inactive

Cc1cc(O)cc2c1O[C@](C)(CCC[C@H](C)CCC[C@H](C)CCCC(C)C)CC2
Potency [2]: inactive

N[C@@H](CSCCCO)C(=O)O
Potency [2]: inactive

CCCCCCCCCCCCCCCCCCOCC(O)CO (centres undefined)
Potency [2]: inactive

Cc1ccc(C(C)C)cc2c(C)ccc1-2
Potency [2]: inactive

NC(=O)N/N=C/c1ccc([N+](=O)[O-])o1
Potency [2]: inactive | outcome [4]: inactive | activation [11]: -5.85% (inactive) and -2.6% (inactive) | outcome [13]: inactive | max response [5]: 4.74% | outcome [6]: inactive | outcome [12]: inactive | outcome [7]: inactive | outcome [8]: inactive

NCCNCCNCCN
Potency [2]: inactive | outcome [10]: inactive | activation [11]: 21.8% (inactive) | outcome [13]: inactive | max response [5]: 26% | outcome [6]: inactive | outcome [7]: inactive | outcome [8]: inactive

O=C(O)CN1C(=O)c2cccc3cccc(c23)C1=O
Potency [2]: inactive | outcome [14]: inactive

CCOC(CN1CCN(CC(C)C(=O)c2ccccc2)CC1)c1ccccc1 (centres undefined)
Potency [2]: inactive

O=c1cc(CO)occ1O
Potency [2]: inactive | outcome [14]: inactive
